# PLAP act – activators of human placental alkaline phosphatase; AID 696; activation fold at 20 µM; 1.2% of 96,000 active; purified PLAP enzyme, luminescent substrate read-out; hits give high values; P05187; in the data active means activation fold above about 2
# CYP2C19 act – increases human CYP2C19 enzyme activity | P33261 | recombinant CYP2C19, luciferin-H EGE luminescence; hits give high values; 0 = fully inhibited enzyme, 1 = untreated enzyme | activation factor at 5 µM | 96,000 tested, under 10 active | AID 1025;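 active means activation factor of at least 2 at 5 µM in the primary screen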;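 further: 0 = wells with 2.5 mM tranylcypromine and 1 = vehicle-only wells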
# CYP2C9 act – activators of human CYP2C9; activation factor at 5 µM; P11712; AID 1024; 1.4% of 96,000 active; recombinant CYP2C9, luciferin-H conversion, luminescence; hits give high values; factor 1 = untreated enzyme, 0 = blocked;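 active means activation factor of 2 or more for CYP2C9 at a 5 µM dose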;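 further: 0 = sulfaphenazole-blocked wells and 1 = vehicle-only wells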
# Target sequence (P11712 whole entry, looked up): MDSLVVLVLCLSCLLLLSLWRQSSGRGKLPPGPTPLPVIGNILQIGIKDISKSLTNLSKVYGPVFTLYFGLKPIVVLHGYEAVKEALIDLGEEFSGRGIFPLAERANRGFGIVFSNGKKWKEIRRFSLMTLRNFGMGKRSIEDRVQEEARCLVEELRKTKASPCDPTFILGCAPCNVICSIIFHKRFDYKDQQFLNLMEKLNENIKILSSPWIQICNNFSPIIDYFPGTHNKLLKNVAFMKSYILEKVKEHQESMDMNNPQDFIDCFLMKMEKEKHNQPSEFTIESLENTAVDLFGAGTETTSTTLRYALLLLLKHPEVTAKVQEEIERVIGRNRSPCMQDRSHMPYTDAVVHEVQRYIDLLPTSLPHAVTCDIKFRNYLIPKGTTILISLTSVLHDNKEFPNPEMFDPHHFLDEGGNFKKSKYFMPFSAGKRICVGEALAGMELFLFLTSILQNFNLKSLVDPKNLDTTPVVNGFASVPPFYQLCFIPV
# CYP2C19 inhib – inhibitors of human CYP2C19; CYP2C19 Supersomes, luciferin-H EGE luminescence, 30 min; 21% of 96,000 active; inhibition, % at 5 µM; P33261; AID 778;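 active means CYP2C19 inhibition above a set limit at 5 µM in the primary screen, cut at about 50% in these data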;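 further: plate controls were negative control wells for no effect and 2.5 mM tranylcypromine positive control for full effect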
# CYP2C9 inhib – blocks human cytochrome P450 2C9 | CYP2C9 Supersomes, luciferin-H conversion, luminescence | inhibition, % at 5 µM | 20% of 96,000 active;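 active means blocking of liver enzyme CYP2C9 beyond about 50% at 5 µM, limit read from the data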
# The depositor's hits bear a star; . = not tested or not shown. Sampled rows, rich in hits. Any-hit rate of the full collection: about 31%.
SMILES,PLAP act,CYP2C19 act,CYP2C9 act,CYP2C19 inhib,CYP2C9 inhib
CCOC(=O)N1CCC(NC(=O)c2ccc3c(c2)N(Cc2ccccc2)CCS3)CC1,.,0.1,0.1,85*,92*
CCN(CC)c1ccc(/C=C(/C#N)c2nc3ccc(C)cc3[nH]2)c(OC(C)C)c1,0.7,0.4,0.3,60*,72*
COc1ccc(C(=O)NC2CC3CCCC(C2)N3CC(C)C)cc1OC (configuration not stated),1.1,1.1,1.1,-14,-6
Cc1ccc(C)c(N2CCN(C(=O)c3ccc(CS(=O)(=O)c4ccccc4C)o3)CC2)c1,1.5,0.7,0.3,35,69*
CCOC(=O)C1=C(C)NC(=O)NC1c1cn(-c2ccccc2)nc1-c1cccs1 (configuration not stated),1.7,0.4,0.2,56*,80*
CS(=O)(=O)N1CCCC(C(=O)NCCCN2CCN(Cc3ccccc3)CC2)C1 (configuration not stated),1.1,1,0.4,3,59*
COc1ccccc1NC(=O)COC(=O)CNC(=O)c1ccc(OC)c(OC)c1,0.8,0.9,1,6,3
Cc1cc(NC(=O)c2ccccc2NS(=O)(=O)c2c(C)c(C)cc(C)c2C)no1,1.6,0.9,0.3,11,66*
C=CCSc1nc(Oc2ccccc2)c2sccc2n1,1,0.5,0.7,54*,34
C=CCc1ccc(OCc2ccc(C(=O)OC)o2)c(OC)c1,0.9,0.6,0.3,44,68*
O=S(=O)(Nc1ccc2c3c(cccc13)CC2)c1ccc(F)cc1,1.3,0.3,1.1,70*,-10
O=C(NC1CCCCC1)C1CCN(c2cnccn2)CC1,0.8,1.1,1.5,-9,-47
COc1cc(C(=O)N2CCC(c3nc(-c4cccnc4)no3)CC2)cc(OC)c1OC,1.3,1.1,1.1,-12,-7
Cc1cc(NC(=O)c2cccc(S(=O)(=O)N3CC(c4ccccc4)CC3=O)c2)no1 (configuration not stated),0.9,0.9,1.1,11,-12
CC(C)CC(NC(=O)C1CCC(C)CC1)C(=O)N1CCN(c2ccccn2)CC1 (configuration not stated),1.7,0.2,0.4,81*,62*
CCOC(=O)CN1NC2(CCCC(C)C2)NC1=S (configuration not stated),1,0.4,1,61*,-4
CCn1c(/N=C/c2c[nH]c3ccccc23)nc2ccccc21,1.2,0.4,0.1,61*,90*
Cc1cccc(NC(=O)CN2C(=O)COc3ccc(Cl)cc32)c1C,1,0.1,0.7,88*,32
CCCC(=O)N1CCN(c2nc(CC(C)C)c3c(c2C#N)CCC3)CC1,1.4,0.1,0.1,89*,89*
CCOC(=O)c1oc2cccc(OC(C)=O)c2c1C,1.2,0.2,1.2,76*,-23
CCOC(=O)Cn1c(=O)oc2cc(S(=O)(=O)N3CCc4ccccc43)ccc21,1.5,0.3,0.3,67*,74*
COc1cccc(CC(NC(C)=O)C(=O)NC2CCN(S(=O)(=O)c3cccc4ccccc34)CC2)c1 (configuration not stated),1.4,0.7,1.6,30,-62
COc1ccc(S(=O)(=O)N(CC(=O)N2CCOCC2)Cc2ccccc2)cc1C,2*,0.3,0.7,72*,27
O=C(NC(=S)Nc1ccc2oc(-c3cccnc3)nc2c1)c1cccc(Cl)c1,1,0.8,0.8,21,16
CC(=O)NC1C(c2nc3ccccc3s2)=C(c2ccccc2)C(=O)N1c1ccc(C)cc1 (configuration not stated),1.1,0.6,0.7,42,28
SMILES,PLAP act,CYP2C19 act,CYP2C9 act,CYP2C19 inhib,CYP2C9 inhib
Nc1nc2c(s1)C(=O)CC(c1ccccc1)C2 (configuration not stated),1.1,0.7,0.8,31,20
CC1=C(C#N)C(=O)OC(C)(C)C1,1,1.1,1.2,-14,-18
CN(Cc1ccccc1)c1oc(COc2ccccc2F)nc1C#N,0.8,0,0,100*,99*
Cc1noc(NS(=O)(=O)c2ccc(NC(=O)CCC3CCCCC3)cc2)c1C,0.9,1,0.7,4,31
O=C(N/N=C/c1cc([N+](=O)[O-])ccc1Cl)c1ccc2nc[nH]c2c1,1,1.1,1,-6,-4
Cc1ccc(C(=O)OCC(=O)Nc2ccc3c(c2)OCO3)cc1S(=O)(=O)N1CCOCC1,0.9,0.6,0.5,40,51*
CCOC(=O)N1CCC(NC(=O)c2ccc(NC(=O)C3CCCO3)cc2)CC1 (configuration not stated),1.2,0.9,0.9,11,8
COc1ccc(-c2c[n+]3c4n2CCCCC4=C(c2ccccc2)C3)cc1,1.3,1.1,1,-11,-1
Clc1ccc(-c2nnnn2-c2ccc(Cl)c(Cl)c2)cc1Cl,0.4,0,0.5,96*,53*
N#Cc1nc(COc2cccc(Cl)c2)oc1N1CCN(c2ccccc2)CC1,1,0.5,0.4,50,57*
O=C(CSc1ncn[nH]1)NCCC(c1ccccc1)c1ccccc1,1.5,0.2,0.3,83*,65*
CCNC(=O)c1ccc(NS(=O)(=O)c2ccccc2)cc1,1,0.7,0.7,30,31
CCOC(=O)c1sc(NC(=O)CN(CC)CC)c(C(=O)OCC)c1C,1.2,0.8,0.2,20,76*
COc1cc2ccccc2cc1-c1nnc(COc2ccccc2)o1,1.1,0.9,1.1,11,-14
Cn1nnnc1P(=O)(c1ccccc1)c1ccccc1,0.8,1.1,1,-14,0
CCc1ccccc1NC1c2ccccc2C(=O)N1Cc1ccco1 (configuration not stated),1,1,0.8,0,15
CC1Cc2ccccc2N1Cc1nc2cc(Cl)ccc2c(=O)[nH]1 (configuration not stated),1.1,0.4,0.2,57*,80*
COc1ccccc1C1(O)CCN(C(=O)c2cccs2)CC1,1,0.8,0.5,18,54*
O=C(COC(=O)c1cccc(S(=O)(=O)NCc2ccccc2)c1)Nc1ccccc1OC(F)F,0.8,0.4,0.8,60*,21
CC(C)(C)n1nnnc1C(c1cccs1)N1CCN(C(=O)c2ccco2)CC1 (configuration not stated),1.5,0.7,0.6,34,41
Cc1ccc(S(=O)(=O)C(C#N)c2nc3ccccc3nc2N2CCN(C)CC2)cc1C (configuration not stated),1.7,1.1,0.2,-14,75*
CCOc1ccc(N(CC(=O)NCc2cccc(OC)c2)S(=O)(=O)c2c(C)noc2C)cc1,1,0.4,0.8,60*,21
COc1ccc2c(c1)CCc1cc(C(=O)N3CCN(c4ccc(N5CCOCC5)nn4)CC3)sc1-2,1.4,1,1,-1,3
Cc1ccc(S(=O)c2ccc(C)cc2)cc1,0.8,0.7,1,32,2
